{
  "source": "PubChem BioAssay (Tox21)",
  "note": "Results filed as inconclusive are left out. Where a call stands in place of a potency, no number is given. Active and inactive are the calls of the source. The call rests on the fitted dose curve; in most records, active means well fitted activation curve with a large enough effect in the repeat runs; inconclusive means weak or mixed curves; inactive means no such curve, though single readings can be large or run the other way. Potency means the concentration at half of the fitted maximal effect.",
  "data": [
    {"target": "Aryl hydrocarbon receptor (Homo sapiens) (UniProt P35869)", "sequence (P35869 whole entry, looked up)": "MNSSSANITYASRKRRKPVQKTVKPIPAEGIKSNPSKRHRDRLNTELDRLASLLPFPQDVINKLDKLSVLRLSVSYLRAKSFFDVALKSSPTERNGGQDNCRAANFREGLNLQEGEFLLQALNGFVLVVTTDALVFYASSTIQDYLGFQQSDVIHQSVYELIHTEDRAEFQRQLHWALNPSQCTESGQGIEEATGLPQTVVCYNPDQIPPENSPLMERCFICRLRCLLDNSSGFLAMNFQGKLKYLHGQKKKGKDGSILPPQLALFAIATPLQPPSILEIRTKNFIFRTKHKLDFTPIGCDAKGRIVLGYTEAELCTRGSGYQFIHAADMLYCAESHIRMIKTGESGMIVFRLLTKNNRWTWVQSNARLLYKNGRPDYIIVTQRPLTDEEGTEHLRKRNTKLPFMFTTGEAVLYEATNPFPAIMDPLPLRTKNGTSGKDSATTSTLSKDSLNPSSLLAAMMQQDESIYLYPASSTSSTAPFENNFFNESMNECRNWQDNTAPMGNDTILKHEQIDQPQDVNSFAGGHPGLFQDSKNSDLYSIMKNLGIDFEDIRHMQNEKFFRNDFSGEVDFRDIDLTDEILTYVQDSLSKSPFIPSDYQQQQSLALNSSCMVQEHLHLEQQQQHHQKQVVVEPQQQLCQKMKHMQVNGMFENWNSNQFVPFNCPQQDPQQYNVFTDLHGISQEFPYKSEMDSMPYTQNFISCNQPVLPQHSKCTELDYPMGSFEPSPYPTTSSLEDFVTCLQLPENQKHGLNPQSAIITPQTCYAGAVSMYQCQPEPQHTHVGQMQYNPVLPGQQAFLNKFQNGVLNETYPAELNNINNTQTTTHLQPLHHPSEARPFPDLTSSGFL", "test": "qHTS assay to identify small molecule that activate the aryl hydrocarbon receptor (AhR) signaling pathway (AID 743085); further: nearly all actives have a fitted effect of over 15% in size;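 on activation: HG2L7.5c1 human HepG2 liver cells with stably integrated DRE-driven firefly reporter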", "conditions": "HepG2 AhR-luc (HG2L7.5c1), luciferase, 24 h; series mostly up to 70.3 µM", "procedure,_shortened": "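Measured in HG2L7.5c1 cells: CellTiter-Fluor signal (30 min incubation, 37C) for viability, then luciferase luminescence (30 min, room temperature). Compound contact time was 24 h at 37C, following a 5 h pre-incubation.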", "values": [
      {"smiles": "CCCC(=O)OC(=O)CCC", "Potency": "inactive"},
      {"smiles": "Nc1ccc(F)cc1", "Potency": "inactive"},
      {"smiles": "CC(C)CC(O)CC(C)C", "Potency": "inactive"},
      {"smiles": "COC(=O)CC(C(C)=O)C(=O)OC", "note": "(stereo not drawn)", "Potency": "inactive"},
      {"smiles": "O=C(O)CCS", "Potency": "inactive"},
      {"smiles": "N[C@@H](Cc1cc(I)c(O)c(I)c1)C(=O)O", "Potency": "inactive"},
      {"smiles": "CC(CO)(CO)C(=O)O", "Potency": "inactive"},
      {"smiles": "COC(C)(C)OC", "Potency": "inactive"},
      {"smiles": "C[C@@H]1[C@H](O)[C@@H](C)/C=C/C=C\\C=C\\C=C\\C=C\\C=C\\C=C\\[C@H](O[C@@H]2O[C@H](C)[C@@H](O)[C@H](N)[C@@H]2O)C[C@@H]2O[C@](O)(C[C@@H](O)C[C@@H](O)[C@H](O)CC[C@@H](O)C[C@@H](O)CC(=O)O[C@H]1C)C[C@H](O)[C@H]2C(=O)O", "note": "(stereo in doubt)", "Potency": "inactive"},
      {"smiles": "CCCCCCCCCCCCCOS(=O)(=O)O", "Potency": "inactive"},
      {"smiles": "CC(C)(C)NCC(O)COc1cccc2c1C[C@H](O)[C@H](O)C2", "note": "(stereo partly drawn)", "Potency": "inactive"},
      {"smiles": "CC1CCc2nccnc21", "note": "(stereo not drawn)", "Potency": "inactive"},
      {"smiles": "COc1ccc(CCN(C)CCCN2CCc3cc(OC)c(OC)cc3CC2=O)cc1OC", "Potency": "inactive"},
      {"smiles": "COc1cc(NS(=O)(=O)c2ccc(N)cc2)nc(C)n1", "Potency": "inactive"},
      {"smiles": "CC(C)C(O)C(C)(C)CO", "note": "(stereo not drawn)", "Potency": "inactive"},
      {"smiles": "COc1ccc(-c2cc(C(F)F)nn2-c2ccc(S(N)(=O)=O)cc2)cc1F", "Potency": "inactive"},
      {"smiles": "[Cl][Nd]([Cl])[Cl]", "Potency": "inactive"},
      {"smiles": "CC(C)OC(=O)c1ccccc1C(=O)OC(C)C", "Potency": "inactive"},
      {"smiles": "CCCCCCC(O)CCOC(C)=O", "note": "(stereo not drawn)", "Potency": "inactive"},
      {"smiles": "CCN(Cc1cccc(S(=O)(=O)O)c1)c1ccc(C(=C2C=CC(=[N+](CC)Cc3cccc(S(=O)(=O)O)c3)C=C2)c2ccccc2S(=O)(=O)[O-])cc1", "Potency": "inactive"},
      {"smiles": "Cc1cccc2sc(N)nc12", "Potency": "27.6 µM (active)"},
      {"smiles": "CCO[Si](C)(CCCOCC1CO1)OCC", "note": "(stereo not drawn)", "Potency": "inactive"},
      {"smiles": "Cc1ccc2c(c1)CCCN2", "Potency": "61.1 µM (active)"},
      {"smiles": "CC[C@H]1OC(=O)[C@H](C)[C@@H](O[C@H]2C[C@@](C)(OC)[C@@H](O)[C@H](C)O2)[C@H](C)[C@@H](O[C@@H]2O[C@H](C)C[C@H](N(C)C)[C@H]2O)[C@](C)(O)C[C@@H](C)/C(=N\\OCOCCOC)[C@H](C)[C@@H](O)[C@]1(C)O", "Potency": "inactive"},
      {"smiles": "Cc1c[nH]c2ccccc12", "Potency": "inactive"},
      {"smiles": "CCCCCCCCCCCCCOC(=O)CCSCCC(=O)OCCCCCCCCCCCCC", "Potency": "inactive"},
      {"smiles": "Cc1cc(CCC(=O)OCCOCCOCCOC(=O)CCc2cc(C)c(O)c(C(C)(C)C)c2)cc(C(C)(C)C)c1O", "Potency": "inactive"},
      {"smiles": "COC(CC(C)CCCC(C)(C)O)OC", "note": "(stereo not drawn)", "Potency": "inactive"},
      {"smiles": "CCSC(=O)N(CC)CC", "Potency": "inactive"},
      {"smiles": "O=C(O)/C=C/c1ccc(O)c(O)c1", "Potency": "inactive"},
      {"smiles": "CSSc1ccoc1C", "Potency": "inactive"},
      {"smiles": "CC(=O)OCC(=O)[C@@]1(OC(C)=O)[C@@H](C)C[C@H]2[C@@H]3C[C@H](F)C4=CC(=O)C=C[C@]4(C)[C@@]3(F)[C@@H](O)C[C@@]21C", "Potency": "inactive"},
      {"smiles": "COc1cc(OC)c2ccc(=O)oc2c1", "Potency": "inactive"},
      {"smiles": "NC(=O)c1ccccc1[N+](=O)[O-]", "Potency": "inactive"},
      {"smiles": "C=C(C)C(=O)OCCC(F)(F)C(F)(F)C(F)(F)C(F)(F)C(F)(F)C(F)(F)F", "Potency": "inactive"},
      {"smiles": "CC(C)C1CCC(C(=O)N[C@H](Cc2ccccc2)C(=O)O)CC1", "note": "(stereo partly drawn)", "Potency": "inactive"},
      {"smiles": "CC(=O)Oc1cccc(O)c1", "Potency": "inactive"},
      {"smiles": "CC[C@H]1OC(=O)[C@H](C)[C@@H](O[C@H]2C[C@@](C)(OC)[C@@H](O)[C@H](C)O2)[C@H](C)[C@@H](O[C@@H]2O[C@H](C)C[C@H](N(C)C)[C@H]2O)[C@](C)(O)C[C@@H](C)CN(C)[C@H](C)[C@@H](O)[C@]1(C)O", "Potency": "inactive"}
    ]}
  ]
}
